Results on 40 sequences are retold here after the supplement of paper PMC6555819.

One experiment concerns PPARg homodimer (NR concentration 180 nM). As to the kind of experiment: PBM binding z-score (relative to random genomic background probes); higher = stronger binding; sequences stand for … in GC…GCGATTGACAGCGTAGAATGAAGG
The essentials: (§1)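 Each nuclear receptor dimer, without ligand, was incubated for 1 h on custom Agilent 4×180K protein-binding microarrays. Binding was detected with antibodies against each partner (one per run), and scanned fluorescence was regression-normalized. The binding z-scores are referenced to random human genomic background probes.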
For AATACAGGGTCATCGTAGGCCAGAGAACGCACAG, the PBM binding z-score was 2.96.
In the case of CCGACTGGGGCATAAGGTTACGATAAGCCAGCCC, the PBM binding z-score stood at 1.02.
On the same count and under the same terms, as for CGTCCAAGGTCAGAGAGGTAAGTGAATGCCGAGT, the figure is 1.67; as for TCGAGTAGGTTACCAATGGGGCGTTCAGCTTTCT, 0.122.
For CCTCCTGGGCCAAAGGTCATTGATTCCAATGCTC, the PBM binding z-score is 3.43.
The same measure, in the same setting: the value for GCGACTGGGGCATCAGGAGGTTACCATAACTTAA was 0.816.
With CCTATTAGTTGACCATAAGGGCAACGGAAGCTCG, the PBM binding z-score was found to be 2.06.
Sequence CAAACTAGGTCAACGGAAGGTCAAAGTCCGCATG showed a PBM binding z-score of 7.1.
For the sequence ACTATTAGTTGAGACGCGGGCAACCGATAGGTTG, the PBM binding z-score is -0.291.
ACTAGTTAGTCAGCTGAGGTCACACACAATTCGG yielded a PBM binding z-score of 2.26.
The same measure, in the same setting: as for ATCGAAAGGTCGAAGGTGAATATACCCACCCGAA, the figure is 2.07.
Same read-out and setting: the value for ATATCTAGGTTAGCTGGGGTCATTCAGACTAGGC was 2.3; that for TCTTGTAGATCAAGCAGGTTAAGAAGGCCTGAGT was 0.079.
The same measure, in the same setting: as for CCAGACAGGTTAAAGGTAACTCAGTCTGGTACGC, the figure is 1.24; as for TCTTGTAGATCAAAGGTTAAGTAAGCCGAAGCCT, 0.931; as for TCTGCAAGGTCAGTTGGTCAGCTAACGAGCTGCC, 1.99.
Sequence TTACCAAGGTGAAGGTCGCTGATCCCTCTGTAGA returned a PBM binding z-score of 0.05.
The same measure, in the same setting: as for ACTTACGGGGCAACGAGGTTATAGCACGCGTATA, the figure is 0.811; as for TCTGCTAGGTCAACGATGGTCAGCCAATCTGCTA, 1.87.
The sequence ATCTCTACGTAACCAAGTTCAGTGAATGCCGAAC displayed a PBM binding z-score of 0.739.
On the same count and under the same terms, as for GCTATTAGTTGAAAGGGCATCCGAATGATTCTCG, the figure is 1.17; as for CGAACTAGGTCGTTGACAGGACAGTGAATAGTAA, 0.203.
Sequence TCATATAGGTAACAGGTGAAAGTCGGTGTGGTAA came in with a PBM binding z-score of 1.4.
Still for that read-out and setting: the value for AGAATGAGGTTACCAAAGATCAGGGACACGCTTG was 0.873.
The same measure, in the same setting: the value for CGAACTAGGTCAAGGACAGTGCATCTCCGCACGC was 1.3; that for CCTACTGGGCCATCTGGTCATTGATATCAACGTT was 0.5; that for CGTCCAAGGTCAAAGGAGGTCAGTGAAGACAGAT was 3.39.
On to ACTAGCAGGCCAAGTTTGGGTGACTCAAACAAAG, for which the PBM binding z-score is -0.815.
Same read-out and setting: as for CAAACTAGGTCACCGGAAGGTCAAAATCCGCATG, the figure is 9.41.
The same measure, in the same setting: the value for CCTGCTAGGTCAATGGTCAACTAAAGCAGCTCGC was 1.41; that for CCAGACAGGTGAGAAGGTATCTCAGCCTCGATTA was 0.414.
TCTAGCAAGCCAGAGGGTCACTCAAGAGGTACGG yielded a PBM binding z-score of 0.24.
The same measure, in the same setting: as for CGTCCAAGGTCAGAGAGCTCAGTGAATGCCGAGT, the figure is 1.67; as for CGTCCAAGGTCAAGGTCAGCGAAAGAGACTCGAA, 3.43.
Still for that read-out and setting: as for CCTACTCGGCCATTCAGAGGTCATTGATCATATG, the figure is 2.68.
In turn, TCGAATAGGTTACCAATGGGGCATTCAGCTTTCT showed a PBM binding z-score of 0.402.
Still for that read-out and setting: as for ATCGAGAGGTCGAAGGTGAGTATACCCACCCGAA, the figure is 0.129; as for CCTTGCAGGCCAGGGTCACTCAAGCATTTCGCTT, 0.75; as for TCGCGTAGGTTAGTCGGGGCATTCAGCCAACATA, -0.58.
Same read-out and setting: the value for AGGATGAGGTTACCAAAGATCAGGGAAACGCTTG was 1.12.

The next experiment deals with PXR:RXRa (NR concentration 270 nM, RXRa partner concentration 90 nM). Described as above. A digest of the protocol: as §1
In the case of AATACAGGGTCATCGTAGGCCAGAGAACGCACAG, the PBM binding z-score worked out at 5.14.
On to CCGACTGGGGCATAAGGTTACGATAAGCCAGCCC, for which the PBM binding z-score turned out to be 0.614.
As to CGTCCAAGGTCAGAGAGGTAAGTGAATGCCGAGT, the PBM binding z-score worked out at 2.89.
The same measure, in the same setting: the value for TCGAGTAGGTTACCAATGGGGCGTTCAGCTTTCT was -0.176; that for CCTCCTGGGCCAAAGGTCATTGATTCCAATGCTC was 5.26.
On to GCGACTGGGGCATCAGGAGGTTACCATAACTTAA, for which the PBM binding z-score turned out to be 0.63.
Same read-out and setting: as for CCTATTAGTTGACCATAAGGGCAACGGAAGCTCG, the figure is 0.568.
Still for that read-out and setting: as for CAAACTAGGTCAACGGAAGGTCAAAGTCCGCATG, the figure is 5.74; as for ACTATTAGTTGAGACGCGGGCAACCGATAGGTTG, -0.299; as for ACTAGTTAGTCAGCTGAGGTCACACACAATTCGG, 5.14.
Still for that read-out and setting: as for ATCGAAAGGTCGAAGGTGAATATACCCACCCGAA, the figure is 3.5; as for ATATCTAGGTTAGCTGGGGTCATTCAGACTAGGC, 6.2.
In turn, TCTTGTAGATCAAGCAGGTTAAGAAGGCCTGAGT yielded a PBM binding z-score of 0.386.
Sequence CCAGACAGGTTAAAGGTAACTCAGTCTGGTACGC displayed a PBM binding z-score of 2.15.
Still for that read-out and setting: the value for TCTTGTAGATCAAAGGTTAAGTAAGCCGAAGCCT was 2.16; that for TCTGCAAGGTCAGTTGGTCAGCTAACGAGCTGCC was 2.09; that for TTACCAAGGTGAAGGTCGCTGATCCCTCTGTAGA was 0.966.
ACTTACGGGGCAACGAGGTTATAGCACGCGTATA: the PBM binding z-score turned out to be 1.62.
As to TCTGCTAGGTCAACGATGGTCAGCCAATCTGCTA, the PBM binding z-score was determined as 1.6.
Still for that read-out and setting: as for ATCTCTACGTAACCAAGTTCAGTGAATGCCGAAC, the figure is 1.29; as for GCTATTAGTTGAAAGGGCATCCGAATGATTCTCG, 0.67; as for CGAACTAGGTCGTTGACAGGACAGTGAATAGTAA, 0.234.
For the sequence TCATATAGGTAACAGGTGAAAGTCGGTGTGGTAA, the PBM binding z-score came out at 0.896.
In the case of AGAATGAGGTTACCAAAGATCAGGGACACGCTTG, the PBM binding z-score came to 1.29.
As for CGAACTAGGTCAAGGACAGTGCATCTCCGCACGC, the PBM binding z-score was 2.24.
The sequence CCTACTGGGCCATCTGGTCATTGATATCAACGTT registered a PBM binding z-score of -0.397.
Turning to CGTCCAAGGTCAAAGGAGGTCAGTGAAGACAGAT, the PBM binding z-score came out at 6.84.
Regarding ACTAGCAGGCCAAGTTTGGGTGACTCAAACAAAG, the PBM binding z-score is -0.475.
For CAAACTAGGTCACCGGAAGGTCAAAATCCGCATG, the PBM binding z-score worked out at 5.86.
Still for that read-out and setting: as for CCTGCTAGGTCAATGGTCAACTAAAGCAGCTCGC, the figure is 1.22.
On the same count and under the same terms, the value for CCAGACAGGTGAGAAGGTATCTCAGCCTCGATTA was -0.407.
For TCTAGCAAGCCAGAGGGTCACTCAAGAGGTACGG, the PBM binding z-score was found to be 0.871.
The same measure, in the same setting: as for CGTCCAAGGTCAGAGAGCTCAGTGAATGCCGAGT, the figure is 2.14.
Sequence CGTCCAAGGTCAAGGTCAGCGAAAGAGACTCGAA returned a PBM binding z-score of 4.67.
On to CCTACTCGGCCATTCAGAGGTCATTGATCATATG, for which the PBM binding z-score amounted to 4.91.
The sequence TCGAATAGGTTACCAATGGGGCATTCAGCTTTCT yielded a PBM binding z-score of 0.725.
ATCGAGAGGTCGAAGGTGAGTATACCCACCCGAA showed a PBM binding z-score of 2.42.
Sequence CCTTGCAGGCCAGGGTCACTCAAGCATTTCGCTT showed a PBM binding z-score of 2.65.
With TCGCGTAGGTTAGTCGGGGCATTCAGCCAACATA, the PBM binding z-score is 0.226.
Same read-out and setting: as for AGGATGAGGTTACCAAAGATCAGGGAAACGCTTG, the figure is 1.47.
